Assay results reported in PubChem BioAssay AID1851 (National Center for Advancing Translational Sciences (NCATS), 2009).
Screen size: about 16,000 compounds; about 2,600 (16%) were called active. Not shown: some 20% with an inconclusive outcome. These entries were drawn from the full list. Values without a mark were called inactive. Calls come from the whole dose curve; as a rule, active = well fitted curve in the direction sought with a large enough effect; inconclusive = small, poorly fitted or top-dose-only effect, or effect the other way; inactive = no such curve, though single readings can be large or run the other way.
% is set by controls: 0 for no effect and ±100 for the full control effect.

These compounds were tested against Cytochrome P450 2D6 (Homo sapiens) (UniProt P10635) (assay: Cytochrome panel assay with activity outcomes). Settings: recombinant CYP, pro-luciferin dealkylation, luminescence, p450-cyp2d6; series mostly up to 57.1 µM.
Chain of Cytochrome P450 2D6 (Homo sapiens) (P10635 whole entry, looked up): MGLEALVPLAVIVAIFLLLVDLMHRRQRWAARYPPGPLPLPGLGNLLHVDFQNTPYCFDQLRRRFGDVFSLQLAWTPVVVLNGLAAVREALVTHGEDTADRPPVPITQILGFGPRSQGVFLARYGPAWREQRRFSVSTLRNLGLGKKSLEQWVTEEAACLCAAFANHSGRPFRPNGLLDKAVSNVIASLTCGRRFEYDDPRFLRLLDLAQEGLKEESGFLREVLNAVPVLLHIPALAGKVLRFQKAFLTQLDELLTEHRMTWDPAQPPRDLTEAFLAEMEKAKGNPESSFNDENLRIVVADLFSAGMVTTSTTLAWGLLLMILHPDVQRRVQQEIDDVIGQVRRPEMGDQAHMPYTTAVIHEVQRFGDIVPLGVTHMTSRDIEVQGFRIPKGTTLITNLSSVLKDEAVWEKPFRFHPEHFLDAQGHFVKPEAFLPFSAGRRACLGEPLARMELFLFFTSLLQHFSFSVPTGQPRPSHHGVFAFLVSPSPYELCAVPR
For `CCN(CC)c1ccc(N2C(=O)/C(=C\c3cccnc3)SC2=S)cc1`, the AC50 was “inactive”.
`CN(C)Cc1cc(O)c(O)c(CN(C)C)c1` showed an activity, negative = inhibition of 1.36% [at 11.4 µM].
With `COC(=O)C1=C(C)NC(C)=C(C(=O)OCCSc2ccccc2)[C@@H]1C` the AC50 was 25.1 µM (active).
With `CCNc1ncc2nc(-c3ccc(OC)cc3)c(=O)n(Cc3cccc(OC)c3)c2n1` the AC50 was “inactive”.
In the case of `Cc1c(C(=O)NN2CCN(C)CC2)cccc1[N+](=O)[O-]`, the AC50 is reported as “inactive”.
For `COc1ccc([C@@H]2CNC(=O)C2)cc1OC1CCCC1`, the AC50 was “inactive”.
With `COc1ccc(C(=O)NCc2cn3ccccc3n2)cc1` the AC50 was “inactive”.
With `CC(=O)Nc1ccc(N2C(=O)CSC2c2c(F)cccc2Cl)cc1` (configuration not stated) the AC50 was “inactive”.
`CN(C)CCOC(=O)COc1ccc(Cl)cc1` was tested, and the AC50 was “inactive”.
`CCOC(=O)N/N=C\c1ccc([N+](=O)[O-])o1` was tested, and the AC50 was “inactive”.
Work on `Cc1nnc(NS(=O)(=O)c2ccc(N)cc2)s1` yielded an activity, negative = inhibition of -1.12% [at 25.6 µM].
For `CN1CCCC[C@@H]1CCN1CCCCC1`, the activity, negative = inhibition was -1.48% [at 11.4 µM].
`O=c1c(-c2ccc(F)cc2)nc2cnc(Nc3ccccc3)nc2n1Cc1cccs1` was tested, and the AC50 was “inactive”.
In the case of `Cc1cccc(N2CCN(CC(=O)Nc3ccc(-n4cnnn4)cc3)CC2)c1C`, the AC50 is reported as “inactive”.
`COC(Cc1nnc(SC)n1-c1ccc(Cl)cc1)OC` was tested, and the AC50 was “inactive”.
`Cc1ccc2[nH]c3c(c2c1)CN(C(=O)CN1c2ccc(F)cc2CCC1C)CC3` (configuration not stated) was tested, and the AC50 was “inactive”.
With `COC(=O)c1[nH]c2ccc(Br)cc2c1NC(=O)Oc1ccccc1` the AC50 was “inactive”.
With `C/C(CC(=O)NCc1ccco1)=N\NC(=O)Cc1ccccc1` the AC50 was “inactive”.
For `O=C1NCCc2c1[nH]c1ccccc21`, the AC50 was “inactive”.
`COC(=O)[C@@]1(Cc2ccc(F)cc2)[C@H]2c3cc(C(=O)N4CCCC4)n(Cc4ccccc4)c3C[C@H]2CN1C(=O)c1ccccc1` was tested, and the AC50 was “inactive”.
With `OCCNc1nc(NCCC2=CCCCC2)nc(N2CCOCC2)n1` the AC50 was 7.08 µM (active).
With `C/C(=N\n1nnnc1Nc1ccccc1)c1ccc(N)cc1` the AC50 was “inactive”.
For `O=C(Nc1cc(C(=O)Nc2ccc(S(=O)(=O)O)cc2S(=O)(=O)O)cc(C(=O)Nc2ccc(S(=O)(=O)O)cc2S(=O)(=O)O)c1)Nc1cc(C(=O)Nc2ccc(S(=O)(=O)O)cc2S(=O)(=O)O)cc(C(=O)Nc2ccc(S(=O)(=O)O)cc2S(=O)(=O)O)c1`, the AC50 was “inactive”.
For `COc1ccc(-n2c(=O)c(-c3cccs3)nc3cnc(N4CCNCC4)nc32)cc1`, the AC50 was “inactive”.
`O=C(O)c1cc(-c2ccc(-c3ccc(-c4cc(C(=O)O)c5cc(Cl)ccc5n4)cc3)cc2)nc2ccc(Cl)cc12` gave an activity, negative = inhibition of 16.7% [at 11.4 µM].
For `CCNc1ncc2nc(-c3ccc(OC)cc3)c(=O)n(-c3ccc(OC)cc3)c2n1`, the AC50 was “inactive”.
For `COc1ccccc1-c1nnc(NC(C)=O)s1`, the AC50 was “inactive”.
With `O=C(CCN1CCc2ccccc2C1)Nc1ccc(F)cc1` the AC50 was 2.24 µM (active).
In the case of `Cc1oc2c(C)c(O)ccc2c(=O)c1-c1ccc2ccccc2n1`, the AC50 is reported as “inactive”.
`Cc1cc(C)n(-c2cc(N3CCN(S(=O)(=O)c4ccc(C)c(C)c4)CC3)ccc2[N+](=O)[O-])n1` was tested, and the AC50 was 0.501 µM (active).
In the case of `O=C(OCc1nc2ccccc2[nH]1)C12CC3CC(CC(C3)C1)C2`, the AC50 is reported as 15.8 µM (active).
With `CCN(C(=S)Nc1ccccc1F)C1CCCCC1` the AC50 was “inactive”.
With `CCOc1cc(CN2CCN(c3ccc(C(C)=O)cc3)CC2)ccc1OC` the AC50 was “inactive”.
For `Cc1ccc2c(c1)N(CC(=O)NCc1cccs1)C(=O)C(C)O2` (configuration not stated), the AC50 was 12.6 µM (active).
In the case of `CNc1cc(N2CCCCCC2)ccc1[N+](=O)[O-]`, the AC50 is reported as “inactive”.
For `CNc1nc(-c2c(C)noc2C)nc2ccccc12`, the AC50 was “inactive”.
Compound `O=C(O)CCc1nc(-c2ccccc2-n2cccc2)no1` has an activity, negative = inhibition of -11.8% [at 11.4 µM].
With `COCCNC(=O)/C(C#N)=C/c1ccc(-c2ccc(OC)cc2[N+](=O)[O-])o1` the AC50 was “inactive”.
In the case of `CCCCc1ccc(NC(=S)NCc2cccs2)cc1`, the AC50 is reported as 4.47 µM (active).
With `CCCCCCc1c(C[C@H](N)C(=O)O)o[nH]c1=O` the AC50 was “inactive”.
With `Cc1cccc(N(C)C(=S)Oc2ccc3ccccc3c2)c1` the activity, negative = inhibition was -2.27% [at 25.6 µM].
For `Cc1nc(-c2cccnc2)sc1C(=O)Nc1ccc(Cl)cc1`, the AC50 was 15.8 µM (active).
With `COc1cc(CNC(C)(C)CO)ccc1OCC(=O)Nc1ccc(Br)cc1` the AC50 was 5.01 µM (active).
`CSc1nc(C)c(CCOC(=O)c2cccc(C)c2)c(=O)[nH]1` was tested, and the AC50 was “inactive”.
For `COC(=O)c1c(NC(=O)C(C)(C)C)sc2c1C(C(=O)OC)CC2` (configuration not stated), the AC50 was “inactive”.
In the case of `COc1ncc2nc(-c3cc(F)cc(F)c3)c(=O)n(-c3ccccc3)c2n1`, the AC50 is reported as “inactive”.
`Cc1ccc(/C(C#N)=C/c2cccc([N+](=O)[O-])c2)cc1` was tested, and the activity, negative = inhibition was 8% [at 11.4 µM].
`CC(=O)Nc1ccc(Cc2ccc3[nH]c(=O)cc(C)c3c2)cc1` gave an activity, negative = inhibition of 2.4% [at 11.4 µM].
In the case of `CCOC(=O)c1ccc(Cl)c(NC(=O)c2ccc(-c3ccccc3)cc2)c1`, the AC50 is reported as “inactive”.
With `CCc1cccc2c3c([nH]c12)[C@@](CC)(CC(=O)O)OCC3` the AC50 was “inactive”.
With `O=C(CS(=O)c1cccc(C(F)(F)F)c1)Nc1ccccc1Cl` (configuration not stated) the AC50 was “inactive”.
With `O=[N+]([O-])c1ccc(/C=N/n2c(COc3ccccc3)n[nH]c2=S)cc1` the AC50 was “inactive”.
`CSc1nnc(-c2ccc(Cl)cc2Cl)o1` was tested, and the AC50 was “inactive”.
For `CCOC(=O)CNS(=O)(=O)c1cc(-c2nn(C)c(=O)c3ccccc23)ccc1C`, the AC50 was “inactive”.
`Cc1cnc(CNc2cc(-c3ccoc3)ncn2)cn1` was tested, and the AC50 was “inactive”.
With `O=C(O)c1cc(-c2ccc3cc4c(cc3c2)OCO4)nc2ccccc12` the activity, negative = inhibition was -6.77% [at 11.4 µM].
For `O=C(Nc1ccn(Cc2ccccc2F)n1)c1ccc(COc2cc(Cl)ccc2Cl)o1`, the AC50 was “inactive”.
With `Cc1noc(C)c1-c1cc(N2CCN(C)CC2)ncn1` the AC50 was “inactive”.
In the case of `CN1CCN(c2ncc3nc(-c4cccc(C#N)c4)c(=O)n(CCC#N)c3n2)CC1`, the AC50 is reported as “inactive”.
For `OC(COCC1COc2ccccc2O1)CN1CCc2ccccc2C1` (configuration not stated), the AC50 was 0.447 µM (active).
In the case of `O=C(c1ccncc1)N1CCC2(CC1)CCN(C(c1ccccc1)c1ccccc1)CC2`, the AC50 is reported as 3.16 µM (active).
For `O=C1c2ccccc2C(=O)N1CCSC(=S)N1CCOCC1`, the AC50 was “inactive”.
